High-throughput results as filed in PubChem.
CBX7 AlphaScr: CBX7 chromodomain binding inhibitors, primary screen, biochemical, AlphaScreen | AID 1224903, 2016 | Chromobox protein homolog 7 (Homo sapiens), O95931 | normalised signal (fraction of DMSO) (test concentration not listed) | 66,000 compounds, 1.1% hits | AlphaScreen His6-CBX7 / biotin-H3K27me3 peptide binding; hits give low values; in the data active = normalised signal below about 0.5
Target sequence (O95931 whole entry, looked up): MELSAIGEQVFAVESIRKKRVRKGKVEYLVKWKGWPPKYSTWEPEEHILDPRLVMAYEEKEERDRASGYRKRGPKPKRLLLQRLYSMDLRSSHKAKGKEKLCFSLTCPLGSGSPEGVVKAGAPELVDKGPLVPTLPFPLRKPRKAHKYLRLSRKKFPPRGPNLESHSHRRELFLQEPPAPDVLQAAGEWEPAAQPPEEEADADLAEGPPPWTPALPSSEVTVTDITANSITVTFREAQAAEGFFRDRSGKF
Hits are given with their value; – = inactive. The entries come from a sample that favours hits as a whole.

SMILES | CBX7 AlphaScr
O=C1CC(N2CCN(Cc3ccc4c(c3)OCO4)CC2)C(=O)N1CC(c1ccccc1)c1ccccc1 (stereo not given) | –
CCc1ccc(NC(=O)c2cccc3c2C(=O)N(c2ccc(OC)cc2)C3)cc1 | –
O=C(CCCCCn1c(=O)[nH]c2ccsc2c1=O)NCCc1ccc(Cl)cc1 | –
CCCCOc1ccc(-c2nc3ncccn3c2NC2CCCC2)cc1 | –
COc1ccc(-c2noc(COc3cc(C)c(Br)c(C)c3)n2)cc1OC | –
COc1ccc(CSc2cccc3cccnc23)cc1[N+](=O)[O-] | –
O=C(CC1(CC2=NS(=O)(=O)c3ccccc3N2)CCCC1)NCc1ccccc1 | –
O=C(Nc1nc(-c2ccccn2)cs1)c1ccc(S(=O)(=O)N2CCCc3ccccc32)cc1 | –
CN(C1CCCCC1)S(=O)(=O)c1ccc(C(=O)Nc2nnc(-c3cccs3)o2)cc1 | –
CCCCN(CC)S(=O)(=O)c1ccc(C(=O)Nc2nc(-c3ccncc3)cs2)cc1 | –
O=C(CCCN1C(=O)c2cccnc2C1=O)Nc1ccccc1F | –
CCN(CC)S(=O)(=O)c1ccc(C(=O)Nc2nnc(COC)o2)cc1 | 0.024
O=C(CSc1ncnc2nc[nH]c12)NCCc1ccccc1 | –
CCC(C)(C(=O)NC1CCCCC1)N(C(=O)c1ccccn1)c1ccccc1 (stereo not given) | –
CC1CN(S(=O)(=O)c2ccc(C(=O)Nc3nc(-c4ccccn4)cs3)cc2)CC(C)O1 (stereo not given) | 0.307
CC(=O)Nc1ccc(NS(=O)(=O)c2cccc3cccnc23)cc1 | –
O=S(=O)(c1ccc(Cl)cc1)c1nc(-c2ccccc2F)oc1N1CCCCCC1 | –
Cc1ccc(Nc2nc(-c3ccc(I)cc3)cs2)cc1C | –
Cc1ccc(N2C(=O)C(Oc3ccccc3)C2c2ccccc2Cl)cc1C (stereo not given) | –
Cc1cc(C)c(S(=O)(=O)Nc2cccc3cccnc23)c(C)c1 | –
CCOc1cc(/C=c2\sc3nc4c(C)c(C)ccc4n3c2=O)ccc1O | –
COc1cc(-c2nc(-c3ccccc3)c(-c3ccccc3)[nH]2)cc(Br)c1OCc1ccccc1 | –
COc1ccc(-c2cn(-c3ccccc3)c(SCC(=O)Nc3ccc(F)cc3)n2)cc1OC | –
CC(C)c1ccc(C(c2ccccc2)N2CCN(C(=O)CCc3c[nH]c4ccccc34)CC2)cc1 (stereo not given) | –
COc1ccccc1CNC(=O)c1ccc2c(c1)ncn2-c1ccc(C)c(Cl)c1 | –
SMILES | CBX7 AlphaScr
COc1ccc(NC(=O)CSc2nccn2-c2ccc(Cl)cc2)c(OC)c1 | 0.49
O=C(NCc1ccccc1)c1ccc2c(c1)N(Cc1ccc(F)cc1Cl)C(=O)CS2 | –
Cc1cccc(NC(=O)C(Cc2ccccc2)N2C(=O)c3ccccc3C2=O)c1 (stereo not given) | –
COc1cc(Cl)c(C)cc1NC(=O)c1cc2c(s1)-c1ccccc1OC2 | –
CN(c1ccccc1)S(=O)(=O)c1ccc(C(=O)Nc2nc(-c3ccccn3)cs2)cc1 | 0.167
COc1ccccc1CNS(=O)(=O)c1ccc2[nH]cc(C(=O)O)c(=O)c2c1 | –
COCCNC(=O)c1c(-c2ccccc2)noc1C | –
COc1ccc(C2NC(C(=O)O)Cc3[nH]cnc32)cc1CSc1nc2ccccc2[nH]1 (stereo not given) | 0.495
COc1ccc(Cc2nnc(NC(=O)Nc3ccc(Cl)cc3)s2)cc1 | –
O=C(CSc1nccn1-c1ccc(Cl)cc1)Nc1cccc(F)c1 | –
Cn1c(=O)c(=O)n(C)c2cc(S(=O)(=O)Nc3ccc(F)c(Cl)c3)ccc21 | –
Cc1ccc(NC(=O)CCc2c(C)nc3c(-c4ccccc4)c(C)nn3c2C)nc1 | –
COc1ccc(NC2c3ccccc3C(=O)N2Cc2ccccc2)cc1Cl (stereo not given) | –
CCCCN(C)S(=O)(=O)c1ccc2c(c1)CCN2C(C)=O | –
O=C(CCc1nc2sc3c(c2c(=O)[nH]1)CCCC3)NCc1ccccn1 | 0.34
COc1ccccc1-c1csc(NC(=O)c2ccc(S(=O)(=O)N(C)c3ccccc3)cc2)n1 | –
CCOC(=O)c1cnc2c(C)cc(Cl)cc2c1Nc1ccc2c(c1)OCCO2 | –
COc1ccc(-c2nc(-c3ccccc3F)[nH]c2-c2ccc(OC)cc2)cc1 | 0.47
COc1ccccc1Nc1cc(C(F)(F)F)nc2c(OC)ccc(OC)c12 | 0.2
O=C(NCCCn1ccnc1)C(=O)NCCc1ccccc1 | –
CCOc1ccc(-n2nc(C(=O)NCCOC)c3ccccc3c2=O)cc1 | –
COCCN(CCOC)S(=O)(=O)c1ccc(C(=O)Nc2nnc(C3CC3)o2)cc1 | –
Cc1ccc2c(c1)N(C(C)C(=O)NCc1ccccc1)C(=O)CO2 (stereo not given) | –
COc1ccc(-c2nc(-c3ccccc3)c(-c3ccc(Oc4ccccc4)cc3)[nH]2)cc1 | 0.47
CCc1nnc(NC(=O)c2ncn[nH]2)s1 | 0.38
CCN(CCCNC(=O)c1cn(C)c(=O)c2c1c1ccccc1n2C)c1cccc(C)c1 | –
Cc1ccc(Cc2c(C)nc3c(C(=O)NCc4ccc(Cl)cc4)cnn3c2C)cc1 | –
O=C1CCc2cc(S(=O)(=O)NC(C(=O)Nc3cccc(F)c3)c3ccccc3)ccc2N1 (stereo not given) | –
